# Measured values reported in PubChem BioAssay AID758 (NMMLSC, 2007).
# In all, about 190,000 compounds went through this assay and about 110 (0.058%) were called active. Inconclusive results (about 2%) are left out. Many of the other results were omitted from the sample, so actives are more common in it than they were. Values without a mark were called inactive.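 How the source made its calls: active means fluorescent GTP binding to Rab7 beads changed by at least 20 points from the 100% baseline, either direction, mostly lower; inconclusive means compound itself probably fluorescent, or too few beads counted; inactive means the rest.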
# System: Rab7 GTPase wild type (dog), Bodipy-FL-GTP binding
# Experiment: modulators of GTP binding to Rab7, primary screen, biochemical, wildtype, multiplex bead flow cytometry (AID 758);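 further: median green fluorescence of bound Bodipy-FL-GTP per Rab7 bead population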
# Conditions: GST-Rab7 beads, fluorescent GTP binding, at 10 µM, actives lie on both sides, untreated = 100%, excess cold GTP = 0%
row,SMILES,GTP binding activity (percent of control)
1,CC1(C)C2CC=C(/C=N/NC(=O)C3CC3)C1C2 (stereo unspecified),105%
2,Cc1ccc(NC(=O)C2(N3CCC3=O)CCCCC2)cc1,105%
3,NS(=O)(=O)c1ccc(NC(=S)Nc2ccc(Br)c(Cl)c2)cc1,103%
4,CC(CC(=O)Nc1ccccc1)n1ccnc1 (stereo unspecified),96%
5,COc1ccc2cc(CCl)c(Cl)nc2c1,91%
6,CCCCN(C(=O)/C=C/c1ccco1)c1c(N)n(CC(C)C)c(=O)[nH]c1=O,98%
7,CNC(=O)COC(=O)c1cc(-c2ccc(OC)cc2)nc2ccccc12,88%
8,O=C(O/N=C(/c1ccccc1)c1ccncc1)c1ccccc1[N+](=O)[O-],95%
9,O=C(NNC(=O)C1C2CCC(C2)C1C(=O)O)c1ccc(Cl)cc1 (stereo unspecified),103%
10,Cc1ccc(C(=O)NCC(=O)O)s1,95%
11,COc1ccc(-c2[nH]ncc2CN(C)Cc2cccnc2)c(F)c1,96%
12,O=C(NNC1=C(C(=O)C(F)(F)F)CCC1)c1ccncc1,106%
13,COc1ccc(-c2nn(-c3ccccc3)cc2/C=C\C(=O)N2CCOCC2)cc1[N+](=O)[O-],93%
14,S=C(Nc1ccc2c(c1)OCO2)N1CCCC1,104%
15,Cc1ccc(C2NC(C(=O)O)CS2)cc1 (stereo unspecified),103%
16,COc1ccc(NC(=O)c2c(SC)nsc2SC)cc1,103%
17,CCN(CC)C(=O)N(CC)Cc1ccccc1,96%
18,CCOC(=O)c1ccc(N2C(=O)CC(N3CCN(C(=O)c4ccccc4)CC3)C2=O)cc1 (stereo unspecified),97%
19,Cc1nc([N+](=O)[O-])c(NCCCO)n1Cc1ccccc1,96%
20,O=C(C1CCN(C2CCN(Cc3ccc4cc(F)ccc4n3)CC2)CC1)N1CCCC1,98%
21,O=C1CS(=O)CN1c1ccc(Oc2ccccc2)cc1 (stereo unspecified),93%

row,SMILES,GTP binding activity (percent of control)
1,CCCNC(=O)c1c(Cl)cnn1-c1ccc(C)cc1,96%
2,NS(=O)(=O)c1cccc(NC(=O)CN2CCCc3ccccc32)c1,93%
3,CCC(C)NC(=O)c1nn(C)c(=O)c2ccccc12 (stereo unspecified),103%
4,CCOc1ccc(/C=N/Nc2nncc(-c3ccccc3)n2)cc1OC,102%
5,CN(C)S(=O)(=O)c1cccc(NC(=S)NCc2ccc3c(c2)OCO3)c1,104%
6,O=C(NC(Cc1c[nH]c2ccccc12)C(=O)O)/C(=C/c1ccco1)NC(=O)c1ccccc1 (stereo unspecified),98%
7,O=C(Nc1ccc(Br)cn1)c1ccc([N+](=O)[O-])cc1Cl,98%
8,Cc1ccc(-c2cc(C(F)(F)F)n3ncc(C(=O)N4CCCCC4c4cccnc4)c3n2)cc1 (stereo unspecified),97%
9,COc1cc(OC)cc(-c2nnc(SCC(=O)Nc3ccc(C(=O)O)cc3)s2)c1,93%
10,O=C(COC(=O)c1ccccn1)Nc1cccc2ccccc12,108%
11,O=C(C1CCCO1)N(c1ccc(F)cc1)C1C=CS(=O)(=O)C1 (stereo unspecified),103%
12,CN(CCc1cnn(C)c1)Cc1cn(C)nc1-c1ccccc1F,100%
13,CC(C)CC(CC(C)C)=NNC(=O)c1ccc(CSc2nncn2C)cc1,104%
14,COC(=O)c1ccc(NCC(=O)N2CCCCCC2)cc1,106%
15,CCOCCCNCc1cc(Br)ccc1OCC,95%
16,NC(N)=N/N=C/c1ccc(Cl)c([N+](=O)[O-])c1,103%
17,CN(C)c1nc(N)nc(Cn2nnc(-c3ccc(C(F)(F)F)cc3)n2)n1,104%
18,CC1(C)CC(N(Cc2ccccc2)C(=O)Cc2ccccc2)CCO1 (stereo unspecified),101%
19,O=C(Nc1ccccc1F)c1ccccc1-c1ccccc1,74% (active)
20,COC(=O)c1c(NC(C)=O)sc(C(=O)Nc2ccccc2OC)c1C,106%
